# Test results as given in PubChem BioAssay (EPA / NIEHS).
# Calls of active or inactive are those of the source. How the source made its calls: active means hit-call score of the fitted dose curve at least 0.9, where 1 is the maximum; inactive means score below 0.9.
# Experiments:
# [1] = ATG_CRE_CIS: Attagene CIS-FACTORIAL HepG2 Assay for human cAMP Responsive Element (CRE) binding protein 3 (AID 2282926); settings: HepG2 CRE cis-reporter, Attagene multiplexed mRNA; actives raise or lower the signal
# Method in brief: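 Human liver HepG2, transient MRTU transfection, 24 h compound exposure. Total RNA → oligo(dT) RT → PCR → 6-FAM primer extension → HpaI cut → CE. Activity called both directions vs DMSO.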
# [2] = biological target: CCAAT/enhancer-binding protein beta (Homo sapiens) (UniProt P17676); experiment: ATG_C_EBP_CIS: Attagene CIS-FACTORIAL HepG2 Assay for human CCAAT/Enhancer Binding Protein (C/EBP) beta (AID 2282927); settings: HepG2 Attagene cis-factorial transcription factor reporter; actives raise or lower the signal
# Method in brief: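 Following a 24 h incubation with test chemical, transfected HepG2 cells yielded RNA whose reporter transcripts were quantified by RT-PCR and fluorescent capillary electrophoresis, with DMSO serving as baseline for bidirectional fitting.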
# [3] = ATG_CMV_CIS: Attagene CIS-FACTORIAL HepG2 Assay for human CMV (Internal Marker) (AID 2282928); settings: HepG2 CMV promoter reporter, transcription factor profiling; actives raise or lower the signal;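 further: endpoint acts as a background internal control marker rather than a target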
# Method in brief: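 HepG2 cells transiently transfected with multiple cis-regulated reporter units; 24 h compound exposure. Reporter mRNA quantified by RT-PCR, 6-FAM primer-extension labeling, HpaI digestion and capillary electrophoresis; bidirectional fitting against DMSO baseline.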
# [4] = ATG_DR4_LXR_CIS: Attagene CIS-FACTORIAL HepG2 Assay for human Liver X Receptor (LXR), DR4 submotif (AID 2282929); settings: HepG2 Attagene DR4 cis-reporter, mRNA transcription; actives raise or lower the signal
# Method in brief: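 Cells were transfected with multiple reporter transcription units, exposed to chemicals for 24 hours, then lysed for RNA. Reporter mRNA induction was measured by RT-PCR with capillary electrophoresis detection and fitted in both directions relative to DMSO.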
# [5] = ATG_AP_1_CIS: Attagene CIS-FACTORIAL HepG2 Assay for human Activator Protein 1 (AP-1) (AID 2282931); settings: HepG2 Attagene cis-factorial AP-1 reporter mRNA; actives raise or lower the signal
# Method in brief: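 Endogenous transcription-factor activity in human HepG2 liver cells is read through a cis-promoter reporter transcript, sampled 24 h after dosing. Detection uses RT-PCR with capillary electrophoresis; values come from bidirectional fitting relative to DMSO.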
# [6] = ATG_AP_2_CIS: Attagene CIS-FACTORIAL HepG2 Assay for human Activator Protein 2 (AP-2) (AID 2282932); settings: HepG2 AP-2 cis-reporter, Attagene transcription factor profiling; actives raise or lower the signal
# Method in brief: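 HepG2 cells were transiently transfected with multiple cis-promoter reporter transcription units and dosed for 24 h. Reporter mRNA was measured by RT-PCR with capillary electrophoresis fluorescence; bidirectional fits relative to DMSO baseline.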
# [7] = ATG_BRE_CIS: Attagene CIS-FACTORIAL HepG2 Assay for human Bone Morphogenetic Protein (BMP) Response Element (BRE) (AID 2282933); settings: HepG2 BMP response element reporter, Attagene transcription factor profiling; actives raise or lower the signal
# Method in brief: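 Read-out: reporter mRNA induction quantified by RT-PCR and capillary electrophoresis after 24 h chemical exposure of transfected HepG2 cells. Endogenous factor activity on the BMP response element; gain or loss fitted against DMSO baseline.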
# [8] = biological target: Retinoic acid receptor alpha (Homo sapiens) (UniProt P10276); experiment: ATG_DR5_RAR_CIS: Attagene CIS-FACTORIAL HepG2 Assay for human Retinoic Acid Receptor Alpha (RARE), DR5 submotif (AID 2282934); settings: HepG2 Attagene cis-factorial RARE DR5 reporter, mRNA; actives raise or lower the signal
# Method in brief: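 Endpoint fitted in both directions relative to DMSO as negative control. It reflects DR5 cis-element reporter mRNA induction in transiently transfected HepG2 cells, measured 24 h after dosing through RT-PCR and fluorescent capillary electrophoresis.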
# [9] = biological target: Transcription factor E2F1 (Homo sapiens) (UniProt Q01094); experiment: ATG_E2F_CIS: Attagene CIS-FACTORIAL HepG2 Assay for human E2F Transcription Factor 1 (AID 2282935); settings: HepG2 Attagene cis-reporter, E2F reporter RNA transcripts; actives raise or lower the signal
# Method in brief: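 HepG2 cells transiently transfected with multiplexed cis-element reporter units, dosed for 24 h. Reporter mRNA measured by RT-PCR, 6-FAM primer-extension labeling, HpaI digestion and capillary electrophoresis; bidirectional fit versus DMSO baseline.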
# [10] = ATG_E_Box_CIS: Attagene CIS-FACTORIAL HepG2 Assay for human Enhancer Box (E-box) (AID 2282936); settings: HepG2 E-box cis-reporter transcription, actives raise or lower the signal
# Method in brief: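 HepG2 cells transiently transfected with multiplexed cis-element reporter units sensing endogenous transcription factor activity; 24 h compound exposure. Reporter mRNA measured by RT-PCR, 6-FAM primer extension, HpaI digestion and capillary electrophoresis; bidirectional fit versus DMSO.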
# [11] = ATG_M_61_CIS: Attagene CIS-FACTORIAL HepG2 Assay for M61 Transcription Factor (Internal Marker) (AID 2282937); settings: HepG2 Attagene CIS-FACTORIAL M61 internal marker reporter; actives raise or lower the signal
# Method in brief: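 Cells were transfected with reporter units under cis-regulatory promoters, treated with chemicals for 24 h, then lysed for RNA. Reporter transcripts were quantified by RT-PCR and capillary electrophoresis, and activity was fitted bidirectionally against DMSO.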
# [12] = ATG_EGR_CIS: Attagene CIS-FACTORIAL HepG2 Assay for human Early Growth Response 1 (EGR1) (AID 2282938); settings: HepG2 Attagene CIS-FACTORIAL EGR reporter mRNA; actives raise or lower the signal
# Method in brief: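 Endogenous TF activity in HepG2 liver cells was gauged through cis-promoter reporter constructs transiently transfected. After 24 h dosing, reporter mRNA was quantified by RT-PCR and capillary electrophoresis, and curves fitted in both directions versus DMSO.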
# [13] = ATG_M_19_CIS: Attagene CIS-FACTORIAL HepG2 Assay for M19 Transcription Factor (Internal Marker) (AID 2282939); settings: HepG2 Attagene CIS-FACTORIAL M19 internal marker reporter; actives raise or lower the signal
# Method in brief: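 Readout: fluorescent reporter-transcript fragments by capillary electrophoresis after RT-PCR. Human HepG2 liver cells carried transfected MRTU constructs reporting endogenous transcription-factor activity; exposure 24 h. Gain or loss of signal fitted relative to DMSO.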
# [14] = ATG_Ets_CIS: Attagene CIS-FACTORIAL HepG2 Assay for human Erythroblast Transformation Specific (ETS) (AID 2282941); settings: HepG2 ETS cis-reporter transcription, actives raise or lower the signal
# Method in brief: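 HepG2 cells transiently transfected with cis-promoter reporter transcription units were dosed for 24 h; reporter mRNA was measured by RT-PCR, 6-FAM primer extension, HpaI digestion and capillary electrophoresis, with bidirectional fitting against DMSO baseline.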
# [15] = biological target: Hepatocyte nuclear factor 3-beta (Homo sapiens) (UniProt Q9Y261); experiment: ATG_FoxA2_CIS: Attagene CIS-FACTORIAL HepG2 Assay for human Forkhead box A2 (FOXA2) (AID 2282942); settings: HepG2 cis-reporter transcription factor activity, 24 h; actives raise or lower the signal
# Method in brief: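 Endogenous transcription factor activity was read in HepG2 cells carrying transiently transfected cis-promoter reporter units. After 24 h dosing, reporter mRNA was quantified by RT-PCR and capillary electrophoresis, and values fitted bidirectionally versus DMSO.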
# [16] = ATG_FoxO_CIS: Attagene CIS-FACTORIAL HepG2 Assay for human Forkhead box O (FoxO) (AID 2282943); settings: HepG2 Attagene cis-reporter, FoxO element, mRNA; actives raise or lower the signal
# Method in brief: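 Values reflect reporter mRNA induction or loss in HepG2 cells 24 h post-dosing, fitted bidirectionally with DMSO as negative control and baseline. Detection used RT-PCR and fluorescence capillary electrophoresis.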
# [17] = ATG_GATA_CIS: Attagene CIS-FACTORIAL HepG2 Assay for human GATA Binding Protein (AID 2282944); settings: HepG2 GATA cis-element reporter, Attagene multiplex mRNA; actives raise or lower the signal
# Method in brief: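 Read-out: fluorescent reporter mRNA fragments resolved by capillary electrophoresis after RT-PCR. Human liver HepG2 cells carried transiently transfected cis-regulated reporter constructs; chemicals incubated 24 h; gain or loss of signal fitted relative to DMSO.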
# [18] = ATG_GLI_CIS: Attagene CIS-FACTORIAL HepG2 Assay for human Zinc Finger Protein GLI1 (AID 2282945); settings: HepG2, Attagene cis-factorial reporter mRNA, GLI element; actives raise or lower the signal
# Method in brief: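 HepG2 cells transiently transfected with cis-promoter multiplexed reporter units report endogenous transcription factor activity. After 24 h chemical exposure, reporter mRNA was quantified by RT-PCR, 6-FAM labelling, HpaI digestion and capillary electrophoresis, with bidirectional fitting against DMSO.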
# CCAAT/enhancer-binding protein beta (Homo sapiens), sequence (P17676 whole entry, looked up): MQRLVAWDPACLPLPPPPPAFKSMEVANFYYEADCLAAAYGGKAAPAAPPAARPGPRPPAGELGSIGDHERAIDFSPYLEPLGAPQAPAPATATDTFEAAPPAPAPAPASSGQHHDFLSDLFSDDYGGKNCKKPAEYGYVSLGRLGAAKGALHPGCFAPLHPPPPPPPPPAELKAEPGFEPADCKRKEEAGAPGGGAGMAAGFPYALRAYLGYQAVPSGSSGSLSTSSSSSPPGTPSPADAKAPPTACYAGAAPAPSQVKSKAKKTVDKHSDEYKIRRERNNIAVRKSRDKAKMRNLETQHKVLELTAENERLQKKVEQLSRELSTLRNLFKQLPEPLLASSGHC
# Hepatocyte nuclear factor 3-beta (Homo sapiens), sequence (Q9Y261 whole entry, looked up): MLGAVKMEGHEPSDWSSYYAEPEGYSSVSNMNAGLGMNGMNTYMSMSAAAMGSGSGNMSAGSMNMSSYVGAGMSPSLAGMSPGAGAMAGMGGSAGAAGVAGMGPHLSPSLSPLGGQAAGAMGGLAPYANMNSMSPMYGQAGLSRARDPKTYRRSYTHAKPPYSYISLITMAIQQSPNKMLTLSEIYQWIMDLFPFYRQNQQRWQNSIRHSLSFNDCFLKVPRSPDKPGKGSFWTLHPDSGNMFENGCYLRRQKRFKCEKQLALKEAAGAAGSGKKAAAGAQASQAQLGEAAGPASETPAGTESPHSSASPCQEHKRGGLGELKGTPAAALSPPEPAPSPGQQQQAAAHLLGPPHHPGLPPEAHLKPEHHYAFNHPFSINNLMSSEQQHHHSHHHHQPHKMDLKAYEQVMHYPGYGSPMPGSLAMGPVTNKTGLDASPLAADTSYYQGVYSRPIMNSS
# Transcription factor E2F1 (Homo sapiens), sequence (Q01094 whole entry, looked up): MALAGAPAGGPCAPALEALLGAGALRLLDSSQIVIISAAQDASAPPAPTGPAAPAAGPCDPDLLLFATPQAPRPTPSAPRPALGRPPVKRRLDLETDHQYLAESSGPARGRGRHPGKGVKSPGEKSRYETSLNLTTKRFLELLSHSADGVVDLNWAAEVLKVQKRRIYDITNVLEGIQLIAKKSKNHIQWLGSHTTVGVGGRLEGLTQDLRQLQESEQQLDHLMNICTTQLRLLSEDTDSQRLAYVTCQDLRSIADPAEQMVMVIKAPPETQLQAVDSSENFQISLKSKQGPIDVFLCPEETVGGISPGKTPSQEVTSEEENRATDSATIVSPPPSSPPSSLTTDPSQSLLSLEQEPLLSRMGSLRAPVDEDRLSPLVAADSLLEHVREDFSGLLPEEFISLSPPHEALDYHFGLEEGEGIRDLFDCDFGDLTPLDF
# Retinoic acid receptor alpha (Homo sapiens), sequence (P10276 whole entry, looked up): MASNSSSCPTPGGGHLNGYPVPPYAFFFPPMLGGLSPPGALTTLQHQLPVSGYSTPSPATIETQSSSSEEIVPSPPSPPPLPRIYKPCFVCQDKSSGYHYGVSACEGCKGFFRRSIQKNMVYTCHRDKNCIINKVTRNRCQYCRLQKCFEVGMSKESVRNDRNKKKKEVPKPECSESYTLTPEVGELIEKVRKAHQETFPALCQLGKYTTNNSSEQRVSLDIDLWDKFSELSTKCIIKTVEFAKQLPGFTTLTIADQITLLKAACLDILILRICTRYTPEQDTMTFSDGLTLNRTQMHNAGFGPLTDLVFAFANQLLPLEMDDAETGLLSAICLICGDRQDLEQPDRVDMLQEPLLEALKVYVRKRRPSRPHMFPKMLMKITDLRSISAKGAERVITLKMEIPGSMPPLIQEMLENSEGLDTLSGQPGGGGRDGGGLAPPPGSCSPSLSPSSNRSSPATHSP
structure (smiles),measurement,setting,value
NC1CCCCC1N (stereo not drawn),outcome,[1],inactive
same,outcome,[2],inactive
same,outcome,[3],inactive
same,outcome,[4],inactive
same,outcome,[5],inactive
same,outcome,[6],inactive
same,outcome,[7],inactive
same,outcome,[8],inactive
same,outcome,[9],inactive
same,outcome,[10],inactive
same,outcome,[11],inactive
same,outcome,[12],inactive
same,outcome,[13],inactive
same,outcome,[14],inactive
same,outcome,[15],inactive
same,outcome,[16],inactive
same,outcome,[17],inactive
same,outcome,[18],inactive
COC(CC(C)CCCC(C)(C)O)OC (stereo not drawn),outcome,[1],inactive
same,outcome,[2],inactive
same,outcome,[3],inactive
same,outcome,[4],inactive
same,outcome,[5],inactive
same,outcome,[6],inactive
same,outcome,[7],inactive
same,outcome,[8],inactive
same,outcome,[10],inactive
same,outcome,[11],inactive
same,outcome,[12],inactive
same,outcome,[13],inactive
same,outcome,[15],inactive
same,outcome,[16],inactive
same,outcome,[17],inactive
same,outcome,[18],inactive
Cc1ccc(N)c(S(=O)(=O)O)c1,outcome,[1],inactive
same,outcome,[2],inactive
same,outcome,[3],inactive
same,outcome,[4],inactive
same,outcome,[6],inactive
same,outcome,[7],inactive
same,outcome,[8],inactive
same,outcome,[9],inactive
same,outcome,[10],inactive
same,outcome,[11],inactive
same,outcome,[12],inactive
same,outcome,[13],inactive
same,outcome,[14],inactive
same,outcome,[15],inactive
same,outcome,[16],inactive
same,outcome,[17],inactive
same,outcome,[18],inactive
CCCOC(=O)c1c(Cl)c(Cl)c(Cl)c(Cl)c1C(=O)OCCC,AC50,[1],171 µM (active)
same,outcome,[2],inactive
same,AC50,[3],73.6 µM (active)
same,AC50,[4],27 µM (active)
same,AC50,[5],178 µM (active)
same,outcome,[6],inactive
same,outcome,[8],inactive
same,AC50,[9],59.9 µM (active)
same,outcome,[10],inactive
same,outcome,[11],inactive
same,outcome,[12],inactive
same,outcome,[13],inactive
same,outcome,[14],inactive
same,outcome,[15],inactive
same,outcome,[16],inactive
same,outcome,[17],inactive
same,AC50,[18],74.8 µM (active)
